Results as given in the supplement of paper PMC10849652.
Of roughly 7,900 targets only a part is listed; those with a hit were picked by preference. About 0.6% of all pairs of compound and target were hits.

Assays:
Experiment in all cases: log2 fold change, soluble protein after heating vs DMSO (PISA); higher = thermal stabilisation; K562 cells, 10 uM, 30 min; active = over 0.2 and 3.5 SD of the protein, either way, in both replicates (recomputed)
[1] = compound: COC1=CC=C(C=C1)CN2C=CC3=C2C=C(C=C3)C(=O)NO
Method in brief: (§1)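 Soluble protein was defined as the supernatant after 21,000xg for 90 min. It came from K562 cells at 2×10^6 cells/mL given 10 μM compound for 30 min, heated in aliquots for 3 min across 48°C-58°C, pooled, and extracted in PBS with 0.5% NP-40 at 4°C, and was quantified by TMTpro 16plex LC-MS/MS with equalised channel sums. Thermal stability against control samples, from duplicates, is reported as log2 fold change.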

filanesib = compound: CON(C)C(=O)N1N=C(c2cc(F)ccc2F)S[C@@]1(CCCN)c1ccccc1 [filanesib]
Method in brief: as §1

zotarolimus = compound: CO[C@H]1C[C@@H]2CC[C@@H](C)[C@@](O)(O2)C(=O)C(=O)N2CCCC[C@H]2C(=O)O[C@H]([C@H](C)C[C@@H]2CC[C@H](n3cnnn3)[C@H](OC)C2)CC(=O)[C@H](C)/C=C(\C)[C@@H](O)[C@@H](OC)C(=O)[C@H](C)C[C@H](C)/C=C/C=C/C=C/1C [zotarolimus]
Method in brief: as §1

idasanutlin = compound: COc1cc(C(=O)O)ccc1NC(=O)[C@@H]1N[C@@H](CC(C)(C)C)[C@](C#N)(c2ccc(Cl)cc2F)[C@H]1c1cccc(Cl)c1F [idasanutlin]
Method in brief: as §1

alisertib = compound: COc1cc(Nc2ncc3c(n2)-c2ccc(Cl)cc2C(c2c(F)cccc2OC)=NC3)ccc1C(=O)O [alisertib]
Method in brief: as §1

[2] = compound: COc1cc2nc(-c3cc(F)ccc3O)nc(N[C@@H]3CNC[C@H]3C(C)(C)O)c2cc1OC
Method in brief: as §1

gefitinib = compound: COc1cc2ncnc(Nc3ccc(F)c(Cl)c3)c2cc1OCCCN1CCOCC1 [gefitinib]
Method in brief: as §1

[3] = compound: COc1cccc2cc(-c3nc([C@H]4CC[C@H](C(=O)O)CC4)n4ncnc(N)c34)[nH]c12
Method in brief: as §1

lapatinib = compound: CS(=O)(=O)CCNCc1ccc(-c2ccc3ncnc(Nc4ccc(OCc5cccc(F)c5)c(Cl)c4)c3c2)o1 [lapatinib]
Method in brief: as §1

pictilisib = compound: CS(=O)(=O)N1CCN(Cc2cc3nc(-c4cccc5[nH]ncc45)nc(N4CCOCC4)c3s2)CC1 [pictilisib]
Method in brief: as §1

[4] = compound: CS(=O)(=O)c1ccc(-c2cnc(N)c(C(=O)Nc3ccccc3)n2)cc1
Method in brief: as §1

crizotinib = compound: C[C@@H](Oc1cc(-c2cnn(C3CCNCC3)c2)cnc1N)c1c(Cl)ccc(F)c1Cl [crizotinib]
Method in brief: as §1

[5] = compound: C[C@@H]1COCCN1C2=NC(=NC(=C2)C3(CC3)S(=O)(=O)C)C4=C5C=CNC5=CC=C4
Method in brief: as §1

[6] = compound: C[C@H](C1=CC=C(C=C1)C(=O)NC2=C3C=CNC3=NC=C2)N
Method in brief: as §1

duvelisib = compound: C[C@H](Nc1ncnc2nc[nH]c12)c1cc2cccc(Cl)c2c(=O)n1-c1ccccc1 [duvelisib]
Method in brief: as §1

gandotinib = compound: Cc1cc(Nc2cc(CN3CCOCC3)c3nc(C)c(Cc4ccc(Cl)cc4F)n3n2)n[nH]1 [gandotinib]
Method in brief: as §1

tozasertib = compound: Cc1cc(Nc2cc(N3CCN(C)CC3)nc(Sc3ccc(NC(=O)C4CC4)cc3)n2)n[nH]1 [tozasertib]
Method in brief: as §1

[7] = compound: Cc1cc(SCc2sc(-c3ccc(C(F)(F)F)cc3)nc2C)ccc1OCC(=O)O
Method in brief: as §1

doramapimod = compound: Cc1ccc(-n2nc(C(C)(C)C)cc2NC(=O)Nc2ccc(OCCN3CCOCC3)c3ccccc23)cc1 [doramapimod]
Method in brief: as §1

ispinesib = compound: Cc1ccc(C(=O)N(CCCN)[C@@H](c2nc3cc(Cl)ccc3c(=O)n2Cc2ccccc2)C(C)C)cc1 [ispinesib]
Method in brief: as §1

Measured: log2 fold change

NOP53 (UniProt Q9NZM5)
inactive: [1] -0.111 | filanesib 0.533 | zotarolimus -0.008 | idasanutlin 0.365 | alisertib -0.1 | [2] 0.037 | gefitinib -0.127 | [3] -0.207 | lapatinib 0.163 | pictilisib -0.335 | [4] -0.116 | crizotinib 0.029 | [5] -0.019 | [6] 0.638 | duvelisib -0.335 | gandotinib 0.377 | tozasertib 0.147 | [7] -0.027 | doramapimod 0.277 | ispinesib 0.015

MSH2 (UniProt P43246)
Chain of UniProt P43246 (P43246 whole entry, looked up): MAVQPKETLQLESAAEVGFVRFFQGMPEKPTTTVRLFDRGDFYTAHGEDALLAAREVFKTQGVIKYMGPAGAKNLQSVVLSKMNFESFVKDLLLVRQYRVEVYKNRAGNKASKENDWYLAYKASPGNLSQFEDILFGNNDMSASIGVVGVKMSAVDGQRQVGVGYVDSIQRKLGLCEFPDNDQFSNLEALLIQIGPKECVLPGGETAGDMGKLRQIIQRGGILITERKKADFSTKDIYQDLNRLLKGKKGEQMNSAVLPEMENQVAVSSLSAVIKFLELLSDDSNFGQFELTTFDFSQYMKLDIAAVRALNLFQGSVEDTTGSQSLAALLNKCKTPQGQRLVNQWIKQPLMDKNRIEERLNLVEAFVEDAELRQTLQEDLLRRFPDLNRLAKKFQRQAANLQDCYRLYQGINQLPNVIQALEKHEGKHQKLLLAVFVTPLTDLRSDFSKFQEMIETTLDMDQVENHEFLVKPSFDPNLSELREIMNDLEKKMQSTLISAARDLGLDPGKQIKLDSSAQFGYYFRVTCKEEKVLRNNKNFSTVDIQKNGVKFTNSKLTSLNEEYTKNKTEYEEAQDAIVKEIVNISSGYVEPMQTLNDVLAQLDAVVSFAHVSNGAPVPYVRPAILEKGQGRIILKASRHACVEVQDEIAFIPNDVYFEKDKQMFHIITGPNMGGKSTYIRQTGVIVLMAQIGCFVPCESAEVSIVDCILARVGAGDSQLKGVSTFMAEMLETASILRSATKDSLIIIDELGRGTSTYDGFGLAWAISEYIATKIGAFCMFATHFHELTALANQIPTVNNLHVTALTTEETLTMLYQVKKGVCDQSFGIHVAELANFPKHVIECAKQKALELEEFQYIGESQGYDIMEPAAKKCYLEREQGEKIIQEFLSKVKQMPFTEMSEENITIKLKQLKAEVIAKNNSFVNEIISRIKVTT
inactive: [1] 0.072 | filanesib 0 | zotarolimus 0.057 | idasanutlin -0.019 | alisertib -0.018 | [2] 0.024 | gefitinib 0.007 | [3] -0.026 | lapatinib -0.021 | pictilisib 0.144 | [4] 0.057 | crizotinib 0.04 | [5] 0.056 | [6] -0.038 | duvelisib 0.08 | gandotinib -0.02 | tozasertib 0.072 | [7] 0.117 | doramapimod -0.067 | ispinesib 0.09

NOSIP (UniProt Q9Y314)
Chain of UniProt Q9Y314 (Q9Y314 whole entry, looked up): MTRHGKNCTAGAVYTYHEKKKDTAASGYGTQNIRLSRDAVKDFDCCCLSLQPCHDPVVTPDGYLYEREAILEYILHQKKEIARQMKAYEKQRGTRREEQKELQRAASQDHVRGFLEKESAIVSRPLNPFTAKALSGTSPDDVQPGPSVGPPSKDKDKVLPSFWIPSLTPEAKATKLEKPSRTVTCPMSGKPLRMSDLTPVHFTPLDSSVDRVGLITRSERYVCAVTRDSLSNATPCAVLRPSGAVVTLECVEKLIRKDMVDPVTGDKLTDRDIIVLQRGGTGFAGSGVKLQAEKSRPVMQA
inactive: [1] -0.069 | filanesib 0.143 | zotarolimus -0.018 | idasanutlin 0.029 | alisertib 0.166 | [2] 0.174 | gefitinib 0.156 | [3] -0.053 | lapatinib -0.046 | pictilisib -0.067 | [4] 0.108 | crizotinib 0.329 | [5] -0.08 | [6] -0.03 | duvelisib 0.118 | gandotinib -0.118 | tozasertib 0.191 | [7] 0.257 | doramapimod -0.113 | ispinesib 0.133

NFX1 (UniProt Q12986)
Chain of UniProt Q12986 (Q12986 whole entry, looked up): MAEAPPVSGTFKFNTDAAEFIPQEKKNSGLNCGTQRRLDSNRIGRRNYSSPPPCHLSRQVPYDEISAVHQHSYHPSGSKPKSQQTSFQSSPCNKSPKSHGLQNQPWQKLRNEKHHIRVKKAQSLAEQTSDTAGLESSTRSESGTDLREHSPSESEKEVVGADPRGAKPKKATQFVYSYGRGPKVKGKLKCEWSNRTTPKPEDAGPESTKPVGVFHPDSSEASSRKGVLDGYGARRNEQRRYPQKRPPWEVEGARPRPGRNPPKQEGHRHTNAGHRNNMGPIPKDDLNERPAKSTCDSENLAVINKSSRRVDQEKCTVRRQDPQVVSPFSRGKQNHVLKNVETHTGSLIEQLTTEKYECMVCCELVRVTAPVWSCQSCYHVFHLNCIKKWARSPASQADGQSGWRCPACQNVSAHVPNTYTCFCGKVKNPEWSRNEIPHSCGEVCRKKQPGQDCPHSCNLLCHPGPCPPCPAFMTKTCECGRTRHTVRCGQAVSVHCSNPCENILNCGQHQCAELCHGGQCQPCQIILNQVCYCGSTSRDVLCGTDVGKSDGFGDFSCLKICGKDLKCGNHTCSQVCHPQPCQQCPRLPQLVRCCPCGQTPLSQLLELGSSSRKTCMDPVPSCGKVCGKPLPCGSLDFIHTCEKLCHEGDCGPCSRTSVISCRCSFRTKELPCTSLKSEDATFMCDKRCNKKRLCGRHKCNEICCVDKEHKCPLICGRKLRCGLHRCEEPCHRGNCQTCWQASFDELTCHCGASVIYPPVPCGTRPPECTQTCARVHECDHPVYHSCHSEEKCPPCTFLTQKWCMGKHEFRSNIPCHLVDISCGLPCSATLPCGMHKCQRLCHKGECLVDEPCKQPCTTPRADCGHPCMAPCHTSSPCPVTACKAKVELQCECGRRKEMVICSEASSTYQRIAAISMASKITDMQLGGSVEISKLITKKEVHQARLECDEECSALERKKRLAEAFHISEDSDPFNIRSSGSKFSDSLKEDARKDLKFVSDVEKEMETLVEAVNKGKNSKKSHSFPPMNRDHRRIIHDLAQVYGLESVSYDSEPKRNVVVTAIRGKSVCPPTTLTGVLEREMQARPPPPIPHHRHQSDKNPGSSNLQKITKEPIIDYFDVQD
inactive: [1] -0.152 | filanesib 0.133 | zotarolimus -0.141 | idasanutlin 0.102 | alisertib 0.203 | [2] 0.079 | gefitinib 0.037 | [3] -0.012 | lapatinib 0.112 | pictilisib 0.004 | [4] -0.024 | crizotinib -0.232 | [5] -0.315 | [6] 0.09 | duvelisib 0.172 | gandotinib 0.21 | tozasertib -0.008 | [7] -0.164 | doramapimod 0.293 | ispinesib -0.202

MXRA7 (UniProt P84157)
Chain of UniProt P84157 (P84157 whole entry, looked up): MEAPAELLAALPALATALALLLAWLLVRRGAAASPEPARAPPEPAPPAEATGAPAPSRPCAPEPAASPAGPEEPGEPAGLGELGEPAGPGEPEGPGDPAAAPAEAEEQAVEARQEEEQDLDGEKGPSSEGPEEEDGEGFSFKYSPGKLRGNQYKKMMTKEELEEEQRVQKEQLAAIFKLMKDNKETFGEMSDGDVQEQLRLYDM
inactive: [1] -0.248 | filanesib 0.135 | zotarolimus 0.023 | idasanutlin -0.066 | alisertib -0.017 | [2] -0.007 | gefitinib 0.058 | [3] 0.067 | lapatinib 0 | pictilisib -0.053 | [4] 0.043 | crizotinib -0.012 | [5] 0.051 | [6] -0.138 | duvelisib -0.069 | gandotinib -0.122 | tozasertib 0.005 | [7] 0.047 | doramapimod 0.035 | ispinesib 0.103

MTOR (UniProt P42345)
active: zotarolimus -0.308
inactive: [1] 0.002 | filanesib -0.112 | idasanutlin -0.09 | alisertib -0.017 | [2] -0.012 | gefitinib -0.018 | [3] -0.019 | lapatinib 0.014 | pictilisib 0.019 | [4] 0.003 | crizotinib -0.23 | [5] 0.08 | [6] 0.06 | duvelisib 0.025 | gandotinib -0.138 | tozasertib 0.044 | [7] 0.024 | doramapimod 0.001 | ispinesib -0.184

NAGPA (UniProt Q9UK23)
Chain of UniProt Q9UK23 (Q9UK23 whole entry, looked up): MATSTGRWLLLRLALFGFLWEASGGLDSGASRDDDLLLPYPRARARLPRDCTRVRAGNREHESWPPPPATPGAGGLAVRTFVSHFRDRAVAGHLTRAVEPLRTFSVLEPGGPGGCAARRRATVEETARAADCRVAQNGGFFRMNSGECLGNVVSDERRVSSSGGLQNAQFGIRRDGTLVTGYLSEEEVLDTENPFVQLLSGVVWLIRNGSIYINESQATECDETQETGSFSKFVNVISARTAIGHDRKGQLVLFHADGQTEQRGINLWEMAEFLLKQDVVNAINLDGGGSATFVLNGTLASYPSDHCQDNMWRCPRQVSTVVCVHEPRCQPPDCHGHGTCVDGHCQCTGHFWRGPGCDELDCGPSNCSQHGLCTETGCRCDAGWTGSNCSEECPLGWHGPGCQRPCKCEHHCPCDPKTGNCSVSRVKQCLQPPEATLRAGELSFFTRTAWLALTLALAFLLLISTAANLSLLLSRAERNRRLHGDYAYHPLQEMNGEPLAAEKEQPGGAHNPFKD
inactive: [1] -0.025 | filanesib -0.046 | zotarolimus -0.099 | idasanutlin 0.054 | alisertib -0.069 | [2] -0.044 | gefitinib 0.001 | [3] 0.248 | lapatinib 0.139 | pictilisib 0.134 | [4] 0.017 | crizotinib 0.178 | [5] -0.078 | [6] -0.014 | duvelisib 0.067 | gandotinib 0.024 | tozasertib -0.094 | [7] -0.079 | doramapimod 0.072

NIBAN1 (UniProt Q9BZQ8)
Chain of UniProt Q9BZQ8 (Q9BZQ8 whole entry, looked up): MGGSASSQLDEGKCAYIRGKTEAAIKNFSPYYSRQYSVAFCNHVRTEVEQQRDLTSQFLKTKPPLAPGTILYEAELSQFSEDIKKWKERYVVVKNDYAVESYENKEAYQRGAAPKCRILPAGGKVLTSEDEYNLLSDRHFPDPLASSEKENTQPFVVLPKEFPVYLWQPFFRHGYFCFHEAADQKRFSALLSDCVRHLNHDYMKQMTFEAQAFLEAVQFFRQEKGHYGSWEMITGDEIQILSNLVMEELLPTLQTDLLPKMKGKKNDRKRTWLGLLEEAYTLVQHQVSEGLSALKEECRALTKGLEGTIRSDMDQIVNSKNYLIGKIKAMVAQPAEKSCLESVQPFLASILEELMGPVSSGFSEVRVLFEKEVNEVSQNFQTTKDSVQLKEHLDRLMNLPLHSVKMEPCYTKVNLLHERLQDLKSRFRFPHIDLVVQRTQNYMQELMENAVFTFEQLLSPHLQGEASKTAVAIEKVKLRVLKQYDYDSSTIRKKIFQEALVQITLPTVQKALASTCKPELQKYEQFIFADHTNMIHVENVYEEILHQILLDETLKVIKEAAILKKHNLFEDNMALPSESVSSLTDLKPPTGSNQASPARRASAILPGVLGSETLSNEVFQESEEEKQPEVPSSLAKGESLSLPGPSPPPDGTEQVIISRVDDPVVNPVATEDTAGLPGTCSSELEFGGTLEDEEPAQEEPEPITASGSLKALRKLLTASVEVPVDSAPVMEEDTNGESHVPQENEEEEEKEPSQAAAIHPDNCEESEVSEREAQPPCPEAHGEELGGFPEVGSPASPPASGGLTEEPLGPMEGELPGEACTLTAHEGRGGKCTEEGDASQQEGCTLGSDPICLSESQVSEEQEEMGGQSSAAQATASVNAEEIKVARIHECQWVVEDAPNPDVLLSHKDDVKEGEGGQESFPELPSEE
inactive: [1] 0.055 | filanesib 0.028 | zotarolimus 0.028 | idasanutlin -0.007 | alisertib -0.052 | [2] -0.043 | gefitinib -0.032 | [3] -0.062 | lapatinib -0.015 | pictilisib 0 | [4] 0.02 | crizotinib -0.296 | [5] 0.014 | [6] 0.097 | duvelisib 0.017 | gandotinib -0.143 | tozasertib -0.003 | [7] 0.116 | doramapimod 0.001 | ispinesib -0.148

OXSR1 (UniProt O95747)
inactive: [1] 0.014 | filanesib -0.009 | zotarolimus -0.007 | idasanutlin -0.068 | alisertib -0.073 | [2] 0.018 | gefitinib -0.007 | [3] 0.034 | lapatinib -0.033 | pictilisib 0.028 | [4] 0.031 | crizotinib -0.127 | [5] 0.021 | [6] 0.011 | duvelisib 0.037 | gandotinib -0.096 | tozasertib -0.013 | [7] 0.095 | doramapimod 0.011 | ispinesib -0.055

NME1 isoform 2 (UniProt P15531)
Chain of UniProt P15531 (P15531 whole entry, looked up): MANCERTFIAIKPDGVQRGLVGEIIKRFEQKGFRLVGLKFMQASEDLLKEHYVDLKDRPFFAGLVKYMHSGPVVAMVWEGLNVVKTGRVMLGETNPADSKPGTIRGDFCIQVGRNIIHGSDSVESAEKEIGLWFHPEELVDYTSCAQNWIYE
inactive: [1] 0.017 | filanesib 0.007 | zotarolimus 0.001 | idasanutlin 0.022 | alisertib 0.062 | [2] 0.021 | gefitinib -0.063 | [3] 0.141 | lapatinib -0.009 | [4] 0.013 | crizotinib 0.012 | [5] 0.161 | [6] 0.01 | duvelisib 0.38 | gandotinib -0.144 | tozasertib -0.07 | [7] 0.195 | doramapimod -0.015 | ispinesib 0
active: pictilisib 0.666

NDUFB8 (UniProt O95169)
Chain of UniProt O95169 (O95169 whole entry, looked up): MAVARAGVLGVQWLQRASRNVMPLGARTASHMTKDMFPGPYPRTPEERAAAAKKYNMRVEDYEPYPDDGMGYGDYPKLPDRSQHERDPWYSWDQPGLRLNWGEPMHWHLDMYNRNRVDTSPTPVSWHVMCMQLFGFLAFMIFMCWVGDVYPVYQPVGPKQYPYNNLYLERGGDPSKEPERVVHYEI
inactive: [1] -0.042 | filanesib 0.004 | zotarolimus -0.005 | idasanutlin 0.069 | alisertib -0.04 | [2] -0.141 | gefitinib -0.023 | [3] 0.06 | lapatinib -0.036 | pictilisib -0.034 | [4] 0.035 | crizotinib 0.09 | [5] -0.015 | [6] -0.001 | duvelisib 0.161 | gandotinib 0.045 | tozasertib 0.028 | [7] 0.078 | doramapimod -0.057 | ispinesib 0.123

NDUFA12 (UniProt Q9UI09)
Chain of UniProt Q9UI09 (Q9UI09 whole entry, looked up): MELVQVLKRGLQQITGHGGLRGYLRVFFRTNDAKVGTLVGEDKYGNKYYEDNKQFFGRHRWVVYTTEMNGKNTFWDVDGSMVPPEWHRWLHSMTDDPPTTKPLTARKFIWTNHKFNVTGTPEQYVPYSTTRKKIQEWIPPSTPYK
active: ispinesib -0.385
inactive: [1] -0.011 | filanesib -0.071 | zotarolimus 0.002 | idasanutlin -0.213 | alisertib 0.019 | [2] -0.167 | gefitinib -0.086 | [3] 0.056 | lapatinib -0.04 | pictilisib 0.023 | [4] 0.107 | crizotinib -0.033 | [5] 0.025 | [6] 0.015 | duvelisib 0.033 | gandotinib -0.206 | tozasertib -0.048 | [7] 0.115 | doramapimod 0.03

MRPS18B (UniProt Q9Y676)
inactive: [1] 0.011 | filanesib 0.065 | zotarolimus 0.035 | idasanutlin -0.205 | alisertib 0.069 | [2] 0.024 | gefitinib 0.078 | [3] 0.018 | lapatinib -0.005 | pictilisib -0.106 | [4] -0.187 | crizotinib -0.047 | [5] 0.075 | [6] 0.145 | duvelisib 0.006 | gandotinib -0.028 | tozasertib 0.016 | [7] 0.157 | doramapimod 0.029
active: ispinesib -0.397

MNAT1 (UniProt P51948)
Chain of UniProt P51948 (P51948 whole entry, looked up): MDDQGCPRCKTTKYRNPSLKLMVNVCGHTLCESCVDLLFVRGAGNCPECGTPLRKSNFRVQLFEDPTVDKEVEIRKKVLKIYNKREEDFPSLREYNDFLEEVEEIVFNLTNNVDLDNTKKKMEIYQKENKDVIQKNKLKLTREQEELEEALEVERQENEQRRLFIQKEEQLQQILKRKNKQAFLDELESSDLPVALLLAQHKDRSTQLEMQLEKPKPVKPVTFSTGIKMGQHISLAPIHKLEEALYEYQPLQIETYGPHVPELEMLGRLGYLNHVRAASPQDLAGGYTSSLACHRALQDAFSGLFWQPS
inactive: [1] -0.025 | filanesib 0.073 | zotarolimus 0.011 | idasanutlin 0.021 | alisertib -0.047 | [2] -0.04 | gefitinib -0.039 | [3] 0.036 | lapatinib 0.009 | pictilisib -0.016 | [4] 0.007 | crizotinib 0.02 | [5] -0.068 | [6] -0.036 | duvelisib 0.007 | gandotinib 0.024 | tozasertib 0.015 | [7] 0.005 | doramapimod -0.057 | ispinesib 0.089

MRPL34 (UniProt Q9BQ48)
inactive: [1] -0.074 | filanesib 0.081 | zotarolimus 0.072 | idasanutlin 0.029 | alisertib -0.089 | [2] -0.045 | gefitinib -0.105 | [3] -0.164 | lapatinib 0.028 | pictilisib -0.102 | [4] -0.004 | crizotinib -0.045 | [5] 0.077 | [6] 0.179 | duvelisib -0.079 | gandotinib 0.164 | tozasertib -0.002 | [7] 0.051 | doramapimod 0.152 | ispinesib -0.284

MRPS31 (UniProt Q92665)
inactive: [1] 0.016 | filanesib 0.029 | zotarolimus 0.03 | idasanutlin -0.202 | alisertib -0.008 | [2] -0.025 | gefitinib -0.077 | [3] -0.016 | lapatinib 0.054 | pictilisib -0.005 | [4] 0.063 | crizotinib 0.024 | [5] 0.027 | [6] 0.199 | duvelisib 0.005 | gandotinib 0.121 | tozasertib -0.015 | [7] 0.073 | doramapimod 0
active: ispinesib -0.28
